About 25 (0.007%) of roughly 380,000 compounds were called active. Calls come from the whole dose curve; as a rule, active = well fitted activation curve with a large enough effect; inconclusive = small, poorly fitted or top-dose-only effect; inactive = no such curve, though single readings can be large or run the other way. The list is a sample of the results.
Biological target: Glucagon-like peptide 1 receptor (Homo sapiens) (UniProt P43220)
Test: qHTS of GLP-1 Receptor Agonists
Details: HEK293 GLP-1R CRE-luciferase, luminescence, 4-6 h, cells express a hypersensitive GLP-1R form; series mostly up to 45.6 µM
Description: The overall goal of this project was to develop a novel assay for discovering small molecule ligands for class B1 G protein-coupled receptors (GPCRs). Very few agonists (or inverse agonists) with generally weak activity for this entire group of physiologically important receptors are known to date. To establish proof-of-principle that this critical bottleneck can be overcome with a suitable screening approach, our studies focused on the class B1 receptor for glucagon-like peptide-1 (GLP-1R), a potential therapeutic target for diabetes and neurodegenerative disease.
The assay was developed in a "mix and measure" format using a cell-based functional readout. Toward this goal, stably transfected HEK293 cell clones were established that co-express (i) a cAMP-responsive luciferase reporter gene, and (ii) GLP-1Rs that upon ligand interaction either stimulate (agonists) or inhibit (inverse agonists) luciferase activity. In different cell lines to be used for screening, expressed GLP-1Rs are specifically optimized for high sensitivity detection of either weak agonists (hypersensitive receptor) or inverse agonists (constitutively active receptor mutant). In addition, control cell lines were developed that express either the cAMP-responsive reporter gene without recombinant GLP-1Rs (enabling initial exclusion of GLP-1R independent effects of candidate probes), or the reporter gene together with wild type GLP-1Rs (for confirmation of probe activity at this receptor), or the reporter gene in combination with the constitutively active orphan receptor GPR119 (enabling initial exclusion of GLP-1R independent inhibitory effects of candidate inverse agonists).
To that end, this assay was optimized for 1536-well format and screened against the MLSMR.
NIH Molecular Libraries Probe Production Network [MLPCN]
NIH Chemical Genomics Center [NCGC]
PI Name: Martin Beinborn, Tufts Medical Center
In a white solid 1536-well plate, 6 uL of cells are dispensed in DMEM without phenol red, 10% Nu serum, and 1% pen-strep medium. The plates are then incubated for 12 hours at 37 deg C at 5% CO2 before 23 nL of compounds are added. After a 4-6 hr incubation at37 deg C and 5% CO2, 3 uL of detection reagent are added and after a 12 min incubation at RT, a luminescent read is obtained on the ViewLux.

Sequence of Glucagon-like peptide 1 receptor (Homo sapiens) (P43220 whole entry, looked up): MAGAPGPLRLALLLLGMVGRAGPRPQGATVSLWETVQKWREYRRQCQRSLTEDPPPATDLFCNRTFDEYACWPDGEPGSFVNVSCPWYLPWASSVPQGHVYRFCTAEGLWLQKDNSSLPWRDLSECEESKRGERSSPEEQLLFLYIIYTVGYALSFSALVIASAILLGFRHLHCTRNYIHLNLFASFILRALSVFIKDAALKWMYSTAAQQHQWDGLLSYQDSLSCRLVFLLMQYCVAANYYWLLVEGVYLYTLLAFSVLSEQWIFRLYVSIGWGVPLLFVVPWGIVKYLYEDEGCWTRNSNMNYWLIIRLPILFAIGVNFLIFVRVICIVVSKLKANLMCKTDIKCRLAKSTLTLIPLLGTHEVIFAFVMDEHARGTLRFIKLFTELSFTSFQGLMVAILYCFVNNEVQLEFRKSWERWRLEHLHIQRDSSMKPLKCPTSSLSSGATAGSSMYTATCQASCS

outcome, inactive:
COC(=O)[C@@H]1CC2=CC(=O)CC[C@]2(C)[C@@]23O[C@@H]2C[C@@]2(C)[C@@H](CC[C@@]24CCC(=O)O4)[C@H]13
OCC(CO)NC1C[C@](O)(CO)[C@@H](O)[C@H](O)[C@H]1O (some centres not stated)
Cc1ccccc1NC(=O)Cn1c(=O)n(Cc2ccco2)c(=O)c2ccc(C(=O)NC3CCCC3)cc21
CC(=O)O[C@]1(C(C)=O)CC[C@@H]2[C@@H]3C=C(C)C4=CC(=O)CC[C@@]4(C)[C@H]3CC[C@]21C
C[C@]12CC[C@@H]3c4ccc(O)cc4C[C@@H](CCCCCCCCCS(=O)CCCC(F)(F)C(F)(F)F)C3[C@@H]1CC[C@@H]2O (some centres not stated)
Cc1nn(-c2ccc(F)cc2)c(-n2cccc2)c1C(=O)N1CCN(c2ccccc2)CC1
O=C(CCCCn1c(=O)c2ccccc2n(CC(=O)Nc2cccc(C(F)(F)F)c2)c1=O)NCc1ccc2c(c1)OCO2
COc1cccc(NC(=O)CSc2cc(=O)n(C)c3ccc(Cl)cc23)c1
CCc1ccccc1NS(=O)(=O)c1ccc2nc(-c3ccccc3)[nH]c2c1
Cc1ccc(C)c(N2CCN(C(=O)CCc3c(C)nc4c(c3C)c(=O)n(C)c(=O)n4C)CC2)c1
O=C(Nc1cccc(C(F)(F)F)c1)c1cc(Br)cc(Br)c1O
CCOC(=O)c1ccc(N2C(=O)c3n[nH]c(C)c3C2c2ccc(O)c(OC)c2)cc1 (configuration not stated)
CCc1ccc(NC(=O)CN2CCSc3ccc(S(=O)(=O)N4CCCC4)cc32)cc1
C=C1C(=CC=C2CCC[C@]3(C)[C@@H]([C@H](C)C=C[C@H](C)C(C)C)CC[C@@H]23)C[C@@H](O)C[C@@H]1O
CCOc1ccc(NC(=O)Cn2cc(C(=O)c3ccc(C)cc3)c(=O)c3cc4c(cc32)OCCO4)cc1
CCOC(=O)c1oc2ccc(S(=O)(=O)n3nc(-c4ccccc4OC)cc3N)cc2c1C
COc1ccc(S(=O)(=O)n2nc(C)c(S(=O)(=O)N3CCCCCC3)c2C)cc1
CCN(C(=O)c1sc2cc(OC)ccc2c1Cl)c1ccccc1
CN(C)c1ccc(NC(=O)CSc2nc(-c3ccco3)cc(C(F)(F)F)n2)cc1
CCCCC(=O)OCC(=O)[C@H]1[C@H](C)C[C@@H]2[C@@H]3C[C@@H](F)C4=CC(=O)C=C[C@]4(C)[C@@]3(F)[C@@H](O)C[C@@]21C
COc1ccc(NC(=O)Cn2c(=O)cc(C)c3c(C)nn(-c4cccc(Cl)c4C)c32)cc1OC
CCCCCCCCCc1ccc(OCCOCCOCCOCCOCCOCCOCCOCCOCCO)cc1
